Reference: PubChem BioAssay (NCI)
The panel holds about 79,000 compounds, 15% with a hit somewhere; the sample as a whole holds those more often. A number with no mark means an inactive call. Active and inactive are the calls of the source. Rule as the data show it: active = growth inhibition above about 70%; inactive = the rest.

Assays:
[1] = NCI Yeast Anticancer Drug Screen. Data for the rad50 strain (AID 155);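 also: 0% = growth of vehicle-only cultures of the same strain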; details: S. cerevisiae rad50 strain growth inhibition; at 50.0 µM; stronger effect = higher value
Outline: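 Vehicle-treated cultures provide the reference for the growth inhibition reported for compound-exposed, repair-deficient yeast.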

[2] = NCI Yeast Anticancer Drug Screen. Data for the mec2-1 strain (AID 157); details: S. cerevisiae mec2-1 strain, at 50.0 µM, stronger effect = higher value
Outline: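 Yeast mec2-1 mutant treated with compound. Readout: growth inhibition vs vehicle controls.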

[3] = NCI Yeast Anticancer Drug Screen. Data for the sgs1 mgt1 strain (AID 161);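 also: 0% = growth of cultures given vehicle only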; details: S. cerevisiae sgs1 mgt1 strain, at 50.0 µM, stronger effect = higher value
Outline: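 Read-out: growth inhibition vs vehicle controls. Cells: mutant yeast strain deficient in DNA damage repair.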

[4] = NCI Yeast Anticancer Drug Screen. Data for the cln2 rad14 strain (AID 165);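 also: 0% = growth equal to vehicle treated cultures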; details: S. cerevisiae cln2 rad14 strain, at 50.0 µM, stronger effect = higher value
Outline: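 cln2 rad14 yeast strain; compound exposure; growth inhibition read vs vehicle controls.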

[5] = NCI Yeast Anticancer Drug Screen. Data for the bub3 strain (AID 167); details: S. cerevisiae bub3 mutant strain, at 50.0 µM, stronger effect = higher value
Outline: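 Mutant yeast screening strain plus compound; vehicle-treated cultures serve as the 0% inhibition reference.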

[6] = NCI Yeast Anticancer Drug Screen. Data for the mlh1 rad18 strain (AID 175); details: S. cerevisiae mlh1 rad18 strain growth inhibition; at 50.0 µM; stronger effect = higher value
Outline: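 Yeast w/ defined DNA-repair lesions; compound exposure; growth vs vehicle controls → % inhibition.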

Compound	growth inhibition [1]	growth inhibition [2]	growth inhibition [3] [%]	growth inhibition [4]	growth inhibition [5]	growth inhibition [6]
CC1CC[C@@]23CCC4(C)[C@@](C=CC5[C@@]6(C)CCC(=O)C(C)(C)C6CC[C@]54C)(OC2=O)[C@@H]3[C@H]1C (some centres not stated)	-14.8%	-17.6%	-14.7	-15.1%	-14.5%	-8.15%
COc1ccccc1NC(=O)CC(=O)N1N=C(C)C(N=Nc2ccc(S(N)(=O)=O)cc2)C1=O (configuration not stated)	13.3%	-1.65%	-8.2	12.8%	11%	11.3%
O=C(O)C(CO)c1ccccc1 (configuration not stated)	0.15%	-1.3%	-4.55	-4.65%	10.6%	-2.75%
COc1cc(OC)nc(NS(=O)(=O)c2ccc(N)cc2)n1	6%	-3.8%	20.9	19.6%	10.3%	6.65%
COC(=O)C(=O)c1c(C(=O)OC)nc2nnc(N)n2c1-c1ccc(Cl)c(Cl)c1	1.7%	-2.8%	-4.9	-29.9%	16.1%	-7.55%
CC(C)Cc1[nH]nc2c1C(=O)C(Nc1ccccc1)=CC2=O	22.5%	25.3%	12.6	-7.65%	2.75%	23.4%
O=c1[nH]cnc2ncnn12	20%	4.2%	9.65	19.2%	21%	16.4%
CCOC(=O)C(CCC(C)(C)SCc1ccccc1)(NC(C)=O)C(=O)OCC	25.8%	-1.15%	1.45	16.7%	2.15%	5.6%
Nc1ccc(C(=O)c2ccccc2)cc1	33.2%	13.9%	25.4	-8.55%	-1.55%	4.9%
CCCC(=O)C(C)C(=O)CC (configuration not stated)	-52.1%	-26.9%	-15.7	4.3%	-6.8%	0.5%
Cc1[nH]c2ccccc2c1C1Cc2ccccc2N1C(=O)/C=C/C=C/c1ccccc1 (configuration not stated)	10.4%	24.7%	-39.4	38.5%	2.2%	15.2%
Cc1nn(C(=O)c2ccc(Cl)cc2)c2c1C(c1ccc(Cl)cc1)SC(N)=N2 (configuration not stated)	9.95%	-21.2%	31.4	-24.9%	-19.4%	12.9%
Nc1ccc(Cl)cc1Cl	-28.3%	-7.1%	-33.5	-34%	-0.1%	-21.3%
Cc1cc(=O)c2c3c(ccc2[nH]1)Oc1ccccc1O3	7.9%	5.95%	5.2	8.45%	7.1%	13.1%
CC12CC3C(CC1SCC(=O)O2)C3(C)C (configuration not stated)	-27.2%	-1.1%	-44.8	1.4%	-25.1%	-26.2%
O=c1[nH]cnc2c1nnn2CCCCCCCCCCCCn1nnc2c(=O)[nH]cnc21	-5.9%	-10.2%	4.5	-4.2%	12.7%	24.8%
O=C1CSC(c2ccc([N+](=O)[O-])cc2)N1c1nncs1 (configuration not stated)	-10.9%	-6.8%	7.25	-2.65%	-8.7%	0.55%
O=C(NC(Cc1ccccc1)P(=O)(O)c1ccccc1)OCc1ccccc1 (configuration not stated)	-8.45%	-30.5%	-30.2	15.7%	2.3%	-12%
O=S(=O)(c1ccc(Br)cc1)N1CCN(S(=O)(=O)c2ccc(Br)cc2)CC1	-24.4%	-23.9%	-35.2	-43.2%	-23.4%	-10.1%
C[Si](C)(CCCNCCN)O[Si](C)(C)CCCNCCN	-7.3%	-24.1%	5.65	-2.1%	9.2%	9.95%
O=C(O)CC1=C(c2ccccc2)C(O)(c2ccccc2)CC1=O (configuration not stated)	4.75%	15.3%	7.05	-27.9%	11.2%	-11.1%

Compound	growth inhibition [1]	growth inhibition [2]	growth inhibition [3] [%]	growth inhibition [4]	growth inhibition [5]	growth inhibition [6]
CN(N)C(=O)NCCCl	-9.1%	-4.6%	8.25	13.4%	-28%	-1.8%
CCc1c(C)[nH]c(C2=NCCC2)c1C	-10.6%	-9.6%	-17.8	-1.6%	-13.4%	-25.1%
Clc1ccc(CSc2nnc(SCc3ccc(Cl)c(Cl)c3)c3[nH]cnc23)cc1Cl	36.5%	6.15%	47.4	30.6%	22.9%	3.1%
CCN(CC)c1ncnc2n[nH]nc12	-1.5%	-15.6%	-18	-27.9%	-28.5%	3.45%
c1ccc(C(c2ccccc2)c2ccccc2)cc1	-20.6%	-20.4%	-16.1	-10.3%	-8.7%	-23.6%
COC(=O)c1ccc(C(=O)OC)c2nc3cc(C)ccc3nc12	-39.1%	-2.3%	-16.2	10.1%	8.65%	14.4%
c1ccc(Cc2[nH]nc(-c3n[nH]c(Cc4ccccc4)c3-c3ccccc3)c2-c2ccccc2)cc1	-28.8%	18.1%	-9.65	-8.35%	-20.6%	8.4%
Cc1ccc(N=Nc2ccc(N)cc2C)c(S(N)(=O)=O)c1	40.3%	4.05%	51.3	5.05%	61.8%	49%
O=c1oc2nc(-c3ccccc3)[nH]c(=O)c2c2c1CCCC2	-8.5%	-7.15%	-19.2	9.3%	-17.9%	19.9%
Cc1ccc(C(=O)Cc2ccccc2)cc1	8.05%	6.15%	4.85	1.25%	-1.85%	1.05%
CC(=O)OC(C)CCl (configuration not stated)	-27.6%	-48.1%	-34	2.6%	-17.7%	-14.2%
CC1(C)CCCC(OC(=O)c2ccc([N+](=O)[O-])cc2)C1 (configuration not stated)	10.4%	-17.5%	-1.3	-2.05%	7.5%	-10.6%
C[N+]12C=CC=C1C(N1CCCC1)c1sc(-c3ccc(Cl)cc3)cc12 (configuration not stated)	7.9%	-11.3%	22	7.3%	0.55%	16.4%
Cc1cc(=O)c2c(=O)n(-c3ccccc3)[nH]c2[nH]1	-34.7%	-13.1%	-11.2	-27.2%	-13.4%	-6.35%
CC(C)CC(C)OB(OC(C)CC(C)C)OC(C)CC(C)C (configuration not stated)	-11.2%	-24.1%	-4.3	-16.9%	0.7%	-14.6%
CCCOC(=O)c1ccnc(C(=O)OCCC)c1	4.85%	4.85%	-1.2	-16.2%	-9.9%	-13.6%
Cc1ccc(C(C)C)cc1NC(=O)c1c(Cl)c(Cl)c(Cl)c(Cl)c1C(=O)O	14.6%	9.8%	23.9	-32.4%	6.45%	23.3%
CCCc1c(C(=O)OCC)[nH]c(C(=O)CCC(=O)c2[nH]c(C(=O)OCC)c(CCC)c2C(=O)OCC)c1C(=O)OCC	20.2%	-13.5%	-10.9	-19.4%	-15.7%	2.35%
CCn1c2ccc(C(=O)CCCN(C)C)cc2c2cc(C(=O)CCCN(C)C)ccc21	5.15%	-33.3%	8.5	4.05%	14.2%	-21.9%
CCCCN(CCCC)CCC(O)c1cc(-c2ccc(Cl)c(Cl)c2)nc2c(Cl)cc(Cl)cc12 (configuration not stated)	96.4% (active)	95.5% (active)	6.85	97.2% (active)	90.3% (active)	74.8% (active)
CC1OC(OCC2OC(Oc3c(-c4ccc(O)cc4)oc4cc(O)cc(O)c4c3=O)C(OC3OC(C)C(O)C(O)C3O)C(O)C2O)C(O)C(O)C1O (configuration not stated)	-13.7%	-21.2%	-2.2	2.75%	-2.9%	5.6%
